{
  "source": "PubChem BioAssay",
  "note": "Unmarked numbers belong to inactive results. Unless noted, how the calls were made is not given here.",
  "data": [
    {"experiment": "ATP-based viability of Huh7 replicon cells – cell-based, CellTiter-Glo luminescence, basal, 48 h, cytotoxicity control for HCV replication inhibitor project, primary screen (AID 1143);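 further: Huh7 hepatoma cells carrying a hepatitis C replication reporter with no stimulus; test concentration not given here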", "settings": "higher = more signal, called active from +8 up or from −8 down", "values": [
      {"smiles": "O=C1O[C@@H](c2ccccc2)[C@@H](c2ccccc2)N2[C@@H](c3ccc(OCCO)cc3)[C@]3(C(=O)Nc4ccc(C#CCCO)cc43)[C@@H](C(=O)NC[C@H](O)c3ccccc3)[C@H]12", "z-score": -0.673},
      {"smiles": "O=C1[C@H]2C=C(Br)[C@H](C[C@@H]2OCCCCCCO)[C@@]12CO2", "z-score": 0.993},
      {"smiles": "C=CCNC(=O)[C@@H]1[C@H]2C(=O)O[C@H](c3ccccc3)[C@H](c3ccccc3)N2[C@H](c2ccc(OCCO)cc2)[C@@]12C(=O)N(C(=O)OCCOC)c1ccc(C#CCNC(N)=O)cc12", "z-score": -1.1},
      {"smiles": "O=C1NC(=O)C2C1C=CC(C(O)c1ccc(I)cc1)N2Nc1ccccn1", "note": "(stereo not given)", "z-score": 0.886},
      {"smiles": "COc1cc2c(cc1OC)CN(C(=O)[C@H]1[C@@H]3C(=O)O[C@@H](c4ccccc4)[C@@H](c4ccccc4)N3[C@@H](c3ccccc3OCCO)[C@]13C(=O)Nc1ccc(C#CCCO)cc13)CC2", "z-score": -0.964},
      {"smiles": "C=CCC(OC(C)=O)[C@@H]1[C@@H](N(Cc2ccc(-c3cccc(C(F)(F)F)c3)o2)C(=O)c2cccc3ccccc23)c2cc(OCCCO)ccc2N1C(=O)Cc1ccc2ccccc2c1", "note": "(stereo not given in full)", "z-score": -0.952},
      {"smiles": "C=CCN1C(=O)[C@]2(O[C@H](CCO)[C@@H]([Si](C)(C)c3ccc(OC)cc3)[C@@H]2C)c2cc(N(C=O)c3ccccc3)ccc21", "z-score": -7.67},
      {"smiles": "COC(=O)c1c2oc(c1C(=O)OC)C(=O)NC1(CCCCC1)c1cn(nn1)C[C@H](Cc1ccccc1)NC(=O)N[C@H](CO)CC2", "z-score": -0.275},
      {"smiles": "CCN(CC)c1ccc(N2CC=CC34O[C@@H]5C=CCOC(=O)[C@@H]5[C@H]3C(=O)N(CCCCCCO)[C@@H]4C2=O)cc1", "note": "(stereo not given in full)", "z-score": -0.289}
    ]},
    {"experiment": "Pseudomonas biofilm growth suppression – PAO1 strain, BacTiter-Glo luminescence, LB-PBS, primary screen (AID 1144)", "settings": "P. aeruginosa PAO1 biofilm, 12 h, higher = more signal", "values": [
      {"smiles": "COC(=O)[C@@]1(Cc2ccc(OC)cc2)[C@H]2c3cc(C(=O)N4CCCC4)n(CCc4ccc(O)c(O)c4)c3C[C@H]2CN1C(=O)c1ccccc1", "z-score": -0.128},
      {"smiles": "CC(CO)N1C(=O)[C@@H]2C3C(=O)OCCC/C=C\\[C@H]3OC23C=CCN(CCN2CCOCC2)C(=O)[C@@H]13", "note": "(stereo not given in full)", "z-score": -1.1},
      {"smiles": "CC1CC/C=C\\[C@H]2OC34C=CCN(Cn5nnc6ccccc65)C(=O)[C@H]3N(CCCCCO)C(=O)[C@@H]4C2C(=O)O1", "note": "(stereo not given in full)", "z-score": -0.989},
      {"smiles": "COC(=O)C(CC#Cc1ccc2c(c1)[C@]1(C(=O)N2)[C@H](c2ccccc2OCCO)N2[C@H](c3ccccc3)[C@H](c3ccccc3)OC(=O)[C@H]2[C@@H]1C(N)=O)C(=O)OC", "z-score": 0.502},
      {"smiles": "COC(=O)[C@@]1(Cc2ccc(OC)cc2)[C@H]2c3cc(C(=O)N4CCCC4)n(CCSCCO)c3C[C@H]2CN1C(=O)c1ccccc1", "z-score": 0.58},
      {"smiles": "C=CC[C@@]1(C(=O)N2CCCCC2)N=C(c2ccc(OCCCO)cc2)O[C@@H]1c1ccccc1CN=[N+]=[N-]", "z-score": -0.703},
      {"smiles": "CCOC(=O)C1=C[C@@H](C(C)C)N(S(=O)(=O)c2ccc(C)cc2)[C@H]1c1ccccc1F", "z-score": -0.0791},
      {"smiles": "NC(=O)[C@@]1(Cc2ccccc2)N=C(c2ccc(OCCCO)cc2)O[C@H]1c1ccccc1", "z-score": -0.657},
      {"smiles": "COc1cc2c(cc1O)C(c1cccs1)N(Cc1ccc([N+](=O)[O-])o1)CC2", "note": "(stereo not given)", "z-score": -0.371},
      {"smiles": "COCCCNC(=O)[C@@]1(Sc2ccc(C)cc2)CC(=O)N(Cc2ccccc2Cl)[C@@H]1c1ccc(CO)cc1", "z-score": -0.915},
      {"smiles": "O=C1N(CCS(=O)(=O)c2ccccc2)c2ccccc2[C@@H]2OC(c3ccc(OCCCO)cc3)=N[C@]12Cc1ccccc1", "z-score": -0.157},
      {"smiles": "[N-]=[N+]=Nc1ccccc1C[C@]1(C(=O)N2CCCCC2)COC(c2ccc(OCCCO)cc2)=N1", "z-score": 1.38},
      {"smiles": "COc1ccc(CCNC(=O)[C@@]2(c3ccc([N+](=O)[O-])cc3)CC(=O)N(CC34CC5CC(CC(C5)C3)C4)[C@@H]2c2ccc(CO)cc2I)cc1", "z-score": -1.53},
      {"smiles": "NCCCCCNC(=O)[C@H]1C[C@H]2C(=O)N3CCC[C@H]3C(=O)N2[C@H]1c1ccc(O)cc1", "z-score": -0.12},
      {"smiles": "COCCCNC(=O)[C@@]1(CCS(=O)(=O)c2ccccc2)N=C(c2ccc(OCCCO)cc2)O[C@H]1c1ccccc1N=[N+]=[N-]", "z-score": -0.372},
      {"smiles": "COc1ccc([Si](C)(C)[C@@H]2[C@@H](CCn3cc(CCO)nn3)O[C@]3(C(=O)N(Cc4cccc(N5C(=O)c6cccc7cccc5c67)c4)c4ccccc43)[C@H]2C)cc1", "z-score": 0.000859}
    ]}
  ]
}
